Shiga inhibitor: Shiga toxin inhibition | 290,000 tested, 9.2% active | AID 2315 | inhibition, % at 38.7 µM | Vero cells, Shiga toxin protein synthesis inhibition reporter; in the data active means inhibition mostly above about 28%, no sharp cut-off; inactive means mostly below about 43%
AMA1-RON2 inh: AMA1-RON2 (P. falciparum) interaction inhibition; AlphaScreen AMA1-biotinylated RON2 peptide binding; Potency, µM (series often up to 58.2 µM), usual class: inhibitors; 360,000 tested, 0.2% active; AID 720542; active means well fitted inhibition curve with a large enough effect; inconclusive means small, poorly fitted or top-dose-only effect; inactive means no such curve, though single readings can be large or run the other way; further: nearly all actives have a fitted effect of over 45% in size
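AMA1 (3D7) with his tag at 25 nM final met compounds first, then biotinylated RON2 peptide at 25 nM; detection used donor plus acceptor beads, 10 µg/mL apiece, read by AlphaScreen after 30 min at room temperature.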
Marburg entry inh: inhibitors of Marburg virus binding or cell entry | Marburg virus pseudotyped entry inhibition, cell reporter | Potency, µM (highest dose often 37.8 µM), most hits filed as inhibitors | 300,000 tested, 1.8% active | AID 540276; calls by dose curve; tested in HEK293 cells
CHX counter: counter-screen for Shiga toxin inhibitors: cycloheximide protein synthesis inhibition. 300,000 tested, 12% active. max response, %. AID 2314. cell reporter, cycloheximide protein synthesis inhibition counterscreen; in the data active means max response mostly above about 13%, no sharp cut-off; inactive means mostly below about 14%; further: read at 38.3 µM for the half of the compounds with a filed dose
Lassa entry inh: Lassa virus entry inhibition; Lassa virus pseudotype entry inhibition, cell reporter; Potency, µM (doses to about 37.9 µM), usual class: inhibitors; 300,000 tested, 1.2% active; calls by dose curve; tested in HEK293 cells; further: nearly all actives have a fitted effect of over 50% in size
Large screens that a line does not name were inactive. The entries come from a sample that favours hits as a whole.

COc1ccc(CCn2c(C(C)C)nc3oc4ccccc4c(=O)c3c2=O)cc1	none (no result: Marburg entry inh, Lassa entry inh)
COc1ccccc1CCC(=O)Nc1ccc(C)cc1Cl	Shiga inhibitor 90.0, CHX counter 54.7
CN(C)S(=O)(=O)N1CCC(Oc2ccc(C(=O)NC3Cc4ccccc4C3)cc2)CC1	Shiga inhibitor 106, CHX counter 22 (no result: Marburg entry inh, Lassa entry inh)
CCOC(=O)c1c(-c2ccccc2)nc2ccc(C)cn12	Shiga inhibitor 123, CHX counter 45
COc1ccc2[nH]c(=O)c(CNc3ccccc3C)cc2c1	Shiga inhibitor 90, Marburg entry inh inconclusive, CHX counter 43, Lassa entry inh inconclusive
Cc1c(NC(=O)c2cc(-c3ccccc3)nc3ccccc23)c(=O)n(-c2ccccc2)n1C	Marburg entry inh inconclusive (no result: Shiga inhibitor, CHX counter)
Oc1ccc(/C=C/c2nc(-c3ccccc3O)n(-c3ccccc3)n2)cc1	Marburg entry inh inconclusive, Lassa entry inh 12µM
N/C(CN1CCCC1=O)=N\OC(=O)c1ccccc1Cl	Marburg entry inh inconclusive, CHX counter 26
Cn1ccc(C(=O)Nc2ccc(Br)cc2Br)n1	Shiga inhibitor 167, Marburg entry inh inconclusive, CHX counter 104, Lassa entry inh inconclusive
COC(=O)[C@]12CCCCC=C1N(Cc1ccco1)C(=O)[C@H](CC(=O)N1CCOCC1)C2	none (no result: Shiga inhibitor, Marburg entry inh, CHX counter, Lassa entry inh)
Oc1ccc(/C=N/Nc2ccc(Cl)nn2)cc1O	CHX counter 39 (no result: Marburg entry inh, Lassa entry inh)
CCCC(=O)NC(NC(=S)Nc1ccc(N=Nc2ccccc2)cc1)C(Cl)(Cl)Cl (stereo unspecified)	Shiga inhibitor 39.4, Marburg entry inh inconclusive, CHX counter 34.6, Lassa entry inh inconclusive
COc1cc(/C=C(/C#N)c2ccc(F)cc2)ccc1OCc1ccc(C(=O)O)o1	none
N#C/C(=C\c1ccccc1)C(=O)Nc1nncs1	none
Cc1ccc(Cc2cnc(NC(=O)c3ccco3)s2)cc1	Shiga inhibitor 67, Marburg entry inh inconclusive, CHX counter 35, Lassa entry inh inconclusive
CC(C)[C@@]1(NC(=O)[C@@H]2C=C3c4cccc5[nH]cc(c45)C[C@H]3N(C)C2)O[C@@]2(O)[C@@H]3CCCN3C(=O)[C@H](Cc3ccccc3)N2C1=O	Marburg entry inh inconclusive (no result: AMA1-RON2 inh)
COc1ccccc1/C=C/C(=O)NC(=S)NC(C)C	Shiga inhibitor 57, Marburg entry inh inconclusive, CHX counter 17
Cc1ncsc1CCOC(=O)c1ccc([N+](=O)[O-])cc1	Shiga inhibitor 40.9, CHX counter 24.6
O=C(CSc1nccn1-c1ccc(F)cc1)Nc1ccc(OC(F)(F)F)cc1	none (no result: Shiga inhibitor, AMA1-RON2 inh, Marburg entry inh, CHX counter)
O=C(CSc1nnc(CNC(=O)c2c(F)cccc2Cl)o1)Nc1ccccc1F	none (no result: Shiga inhibitor, AMA1-RON2 inh, CHX counter)
CC(C)NC(=O)CSc1nnc2sc3ccccc3n12	CHX counter 27
CC(C)Nc1nc(NC(C)C)nc(C(N)=O)n1	Marburg entry inh inconclusive
CN(C)c1ccc(-c2nc3cnccn3c2Nc2ccc3c(c2)OCCO3)cc1	Shiga inhibitor 87, AMA1-RON2 inh inconclusive, CHX counter 31 (no result: Marburg entry inh, Lassa entry inh)
C=CCn1c(=S)[nH]c2nc3c(cc2c1=O)CCCC3	Shiga inhibitor 29, CHX counter 29
O=C(/C=C/c1ccc(S(=O)(=O)N2CCOCC2)cc1)Nc1ccc(F)c(F)c1F	Lassa entry inh inconclusive (no result: Shiga inhibitor, CHX counter)
CCOc1ccc(CNC(=O)CCCn2c(=O)c3cccn3c3ccc(F)cc32)cc1	none (no result: Shiga inhibitor, AMA1-RON2 inh, Marburg entry inh, CHX counter)
COc1ccc(Cn2cccc(NC(=O)Nc3ccc(F)cc3)c2=O)cc1	none (no result: Marburg entry inh, Lassa entry inh)
CCCn1c(O)c(N=Nc2ccc3ccccc3n2)c2ccccc21	Shiga inhibitor 42, Marburg entry inh inconclusive, CHX counter 30, Lassa entry inh inconclusive
O=C(CC1SCCNC1=O)Nc1cccc(C(F)(F)F)c1 (stereo unspecified)	none
O=C(Nc1ncc(Cc2cccc([N+](=O)[O-])c2)s1)c1ccco1	Shiga inhibitor 102, CHX counter 29 (no result: Marburg entry inh, Lassa entry inh)
COc1cc(C(c2c(C)[nH][nH]c2=O)c2c(C)[nH][nH]c2=O)ccc1OC(=O)c1cccc([N+](=O)[O-])c1	none
CN(Cc1cn(Cc2cccc(Cl)c2)nn1)C1CN(Cc2cn(Cc3cccc(Cl)c3)nn2)S(=O)(=O)C1 (stereo unspecified)	none (no result: Shiga inhibitor, Marburg entry inh, CHX counter, Lassa entry inh)
Nc1cc2nn(-c3ccccc3)nc2cc1Cl	Shiga inhibitor 140.8, CHX counter 31.6, Lassa entry inh inconclusive
Cc1cccc(C)c1NC(=O)[C@@]1(CC(=O)O)CC(/C=C/c2ccccc2)=NO1	none
CCOC(=O)c1c(C)[nH]c(C(=O)OCC(=O)NCc2ccccc2)c1C	none (no result: Shiga inhibitor, Marburg entry inh, CHX counter, Lassa entry inh)
COc1ccccc1NC(=O)CC1SC(=N)N(c2ccccc2)C1=O (stereo unspecified)	Lassa entry inh inconclusive
CCN(Cc1ccncc1)Cc1nc(CC2CC2)no1	Lassa entry inh inconclusive
Cc1ccc(N2C(=O)CCSC23C(=O)N(Cc2ccccc2)c2ccccc23)cc1F (stereo unspecified)	none (no result: Shiga inhibitor, AMA1-RON2 inh, Marburg entry inh, CHX counter)
COc1cccc(NC(=O)Cn2c(=O)n(-c3ccccc3)c(=O)c3ccc(C(=O)NCc4ccc5c(c4)OCO5)cc32)c1	Marburg entry inh inconclusive (no result: Shiga inhibitor, AMA1-RON2 inh, CHX counter)
Cc1nc(N)nc(N(C)c2ccccc2)c1Br	Marburg entry inh inconclusive, Lassa entry inh inconclusive (no result: Shiga inhibitor, CHX counter)
